Laboratory results published in the supplement of paper PMC7411054.
Where a name gives a salt, the structure may show the parent alone.

Legend:
Assay in all cases: lowest phenotypically active concentration; higher = less potent
Conditions in all cases: treatment time: 24 h
[1] = system: A549-TP53BP1-CLTA
In short: (§1)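 Four wells per concentration (0.3, 1, 3 or 9 µM) were treated for 24 h in each of fifteen gene-edited reporter lines from A549, HepG2 and WPMY1 cells, then imaged live. After normalising live-cell features to solvent control wells, deviation was defined as ≥3 of 4 wells lying past the 95th percentile of control Euclidean distances. Reproducibility was defined as a median replicate Pearson correlation above the 95th percentile of non-replicates. Both had to hold for phenotypic activity.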

[2] = system: WPMY1-ACTB-RAB5A
In short: as §1

[3] = system: WPMY1-GM130-SQSTM1
In short: as §1

[4] = system: WPMY1-TP53BP1-CLTA
In short: as §1

[5] = system: WPMY1-TUBA1B-RELA
In short: as §1

[6] = system: HepG2-CANX-COX4
In short: as §1

[7] = system: HepG2-TP53BP1-CLTA
In short: as §1

[8] = system: HepG2-TUBA1B-RELA
In short: as §1

[9] = system: HepG2-GM130-SQSTM1
In short: as §1

Row | SMILES | lowest phenotypically active concentration [1] | lowest phenotypically active concentration [2] | lowest phenotypically active concentration [3] | lowest phenotypically active concentration [4] | lowest phenotypically active concentration [5] | lowest phenotypically active concentration [6] | lowest phenotypically active concentration [7] | lowest phenotypically active concentration [8] | lowest phenotypically active concentration [9]
1 | O=C(O)[C@@H]1[C@H]2C[C@H]3c4[nH]c5ccccc5c4CCN3C[C@@H]2CC[C@@H]1O [Yohimbinic acid monohydrate] | 9 µM | 9 µM | 9 µM | 9 µM | 9 µM | – | – | – | –
2 | CN1[C@@H]2CC[C@H]1C[C@@H](OC(c1ccccc1)c1ccccc1)C2 [benztropine] | 9 µM | – | 9 µM | – | 9 µM | 9 µM | 9 µM | 9 µM | –
3 | COc1ccc(CNC(=O)Nc2ncc([N+](=O)[O-])s2)cc1 | 9 µM | – | 9 µM | 9 µM | – | – | – | – | –
4 | Clc1ccccc1C(c1ccccc1)(c1ccccc1)n1ccnc1 [Clotrimazole] | 9 µM | – | 9 µM | – | – | 9 µM | – | – | –
5 | CCCS(=O)(=O)Nc1ccc(F)c(C(=O)c2c[nH]c3ncc(Cl)cc23)c1F | 1 µM | – | 9 µM | – | – | 1 µM | 1 µM | 9 µM | ≤ 0.3 µM
6 | COc1cc2ncnc(Nc3ccc(Cl)cc3F)c2cc1OC | 3 µM | – | – | – | – | – | – | – | –
7 | COc1c(C=O)c(O)cc2c1C(=O)c1ccccc1C2=O [Damnacanthal] | 3 µM | 9 µM | 3 µM | 9 µM | 9 µM | – | 9 µM | – | 9 µM
8 | COc1ccccc1OCCNCC(O)COc1cccc2[nH]c3ccccc3c12 (stereo not drawn) [Carvedilol] | 9 µM | 9 µM | 3 µM | 9 µM | 9 µM | 9 µM | 9 µM | 9 µM | 9 µM
9 | CNCCC(Oc1ccc(C(F)(F)F)cc1)c1ccccc1 (stereo not drawn) [fluoxetine] | 9 µM | – | 9 µM | – | – | – | 9 µM | 3 µM | –
10 | C[C@H]1Oc2cc(cnc2N)-c2c(nn(C)c2C#N)CN(C)C(=O)c2ccc(F)cc21 | 3 µM | – | – | 9 µM | – | 3 µM | 3 µM | ≤ 0.3 µM | 3 µM
11 | CSc1ccc2c(c1)N(CCC1CCCCN1C)c1ccccc1S2 (stereo not drawn) [thioridazine] | 9 µM | 9 µM | 9 µM | 9 µM | 9 µM | 9 µM | 9 µM | 9 µM | 9 µM
12 | CC(C)OC(=O)c1cc2c(OCC(O)CNC(C)(C)C)cccc2[nH]1 (stereo not drawn) | 9 µM | 3 µM | 9 µM | 9 µM | 9 µM | – | 3 µM | 9 µM | –
13 | NS(=O)(=O)c1nn2cc(-c3ccccc3)nc2s1 | 9 µM | 9 µM | 9 µM | 9 µM | 9 µM | 9 µM | – | 9 µM | 9 µM
14 | CCCNCC(O)COc1ccccc1C(=O)CCc1ccccc1 (stereo not drawn) [propafenone] | 9 µM | 9 µM | 3 µM | 3 µM | – | – | – | 9 µM | –
15 | O=C(O)C[C@H](O)C[C@H](O)/C=C/c1c(C2CC2)nc2ccccc2c1-c1ccc(F)cc1 [Pitavastatin calcium] | 9 µM | ≤ 0.3 µM | ≤ 0.3 µM | 1 µM | 1 µM | 1 µM | 1 µM | 1 µM | 1 µM
16 | O=C(NOCC1CC1)c1ccc(F)c(F)c1Nc1ccc(I)cc1Cl | ≤ 0.3 µM | – | – | – | – | 1 µM | ≤ 0.3 µM | ≤ 0.3 µM | ≤ 0.3 µM
17 | CC/C(=C(\CC)c1ccc(O)c(CN(CC)CC)c1)c1ccc(O)c(CN(CC)CC)c1 | 1 µM | 1 µM | 1 µM | 9 µM | 9 µM | – | ≤ 0.3 µM | 1 µM | 1 µM
18 | COc1cc(OC)c2cc(-c3ccncc3)cnc2c1 [DMPQ dihydrochloride] | 9 µM | – | – | 9 µM | – | 9 µM | – | – | –
19 | CC(C)COCC(CN(Cc1ccccc1)c1ccccc1)N1CCCC1 (stereo not drawn) [bepridil] | 9 µM | – | 9 µM | 9 µM | – | 9 µM | 9 µM | 9 µM | 9 µM
20 | Cc1noc(C)c1-c1ccc2c(c1)nc(CCc1ccc(OCCCN(C)C)cc1)n2CCN1CCOCC1 | 9 µM | 9 µM | 9 µM | 9 µM | 9 µM | 9 µM | 9 µM | 9 µM | 9 µM
21 | Cc1cc(Nc2ccc(NC(=O)c3ccc(Nc4ccnc5ccccc45)cc3)cc2)nc(N)n1 | 9 µM | 3 µM | 1 µM | 3 µM | 3 µM | – | 3 µM | 3 µM | 1 µM
22 | NC(=O)c1cccc(-c2cc(Nc3ccc(OC(F)(F)F)cc3)ncn2)c1 | 9 µM | 3 µM | 9 µM | 9 µM | – | – | – | – | 9 µM
23 | Cc1ccc(NC(=O)c2cccc(N(C)C)c2)cc1NC(=O)c1ccc(O)cc1 | 3 µM | 9 µM | – | – | – | – | – | – | –
24 | O=S(=O)(c1cccc2cnccc12)N1CCCNCC1 [fasudil] | 9 µM | 3 µM | 9 µM | – | 9 µM | 3 µM | 3 µM | 9 µM | 3 µM
25 | N#C/C(=C(/N)Sc1ccc(N)cc1)c1ccccc1C(F)(F)F | 1 µM | – | – | 9 µM | – | 3 µM | 3 µM | 9 µM | 9 µM
26 | CN1CCN(c2ccc(-c3cccc(CN4CCOCC4)c3)cc2NC(=O)c2c[nH]c(=O)cc2C(F)(F)F)CC1 | – | – | 9 µM | 9 µM | 9 µM | – | 9 µM | 9 µM | 9 µM
27 | CC(CN(C)C)CN1c2ccccc2CCc2ccccc21 (stereo not drawn) [trimipramine] | – | 9 µM | 9 µM | – | – | – | – | 9 µM | –
28 | Cc1cc(CS(=O)(=O)c2ccccc2)cc(OCc2ccc(CN3CCC[C@@H]3CO)cc2)c1 [PF 543 hydrochloride] | – | 9 µM | – | – | – | – | 9 µM | – | 9 µM
29 | Fc1ccc([C@@H]2CCNC[C@H]2COc2ccc3c(c2)OCO3)cc1 [paroxetine] | – | 9 µM | 9 µM | 9 µM | 9 µM | – | 9 µM | 3 µM | 9 µM
